PubChem BioAssay (Tox21)
Inconclusive results are not listed. Where a structure was tested more than once in an assay, its records may differ in their call. Active and inactive are the calls of the source. Unless noted, calls come from the whole dose curve; as a rule, active = well fitted curve in the direction sought with a large enough effect in the repeat runs; inconclusive = weak or mixed curves; inactive = no such curve, though single readings can be large; an effect the other way counts as inactive or inconclusive.

Legend:
[1] = target: Thyrotropin-releasing hormone receptor (Homo sapiens) (UniProt P34981); test: qHTS assay to identify small molecule agonists of the thyrotropin-releasing hormone receptor (TRHR) signaling pathway (AID 1346891; calls by dose curve; note: potency is the fitted concentration of half-maximal effect;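 for activation: HEK293 cells expressing TRHR with calcium dye readout; series mostly up to about 58 µM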)
Outline: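 HEK293/TRHR cells, 1500 per well, 18 h 37 °C; Ca dye 2 h 37 °C; pin-tool compound addition (agonist mode); kinetic fluorescence 3 min, 1 s reads; 15 concentrations, triplicate.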

[2] = Human pregnane X receptor (PXR) small molecule agonists, qHTS cell viability counter screen (AID 1346977); note: nearly all actives have a fitted effect of over 50% in size; note: potency is the fitted concentration of half-maximal effect
Outline: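 Fluorescence read-out (CellTiter-Fluor) of viability in PXR-Luc HepG2 cells, multiplexed with the luciferase agonist read. Compounds in DMSO added after 5hr plating; 24hr total exposure at 37C, 5% CO2.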

[3] = Caspase-3/7 induction in HepG2 cells by small molecules, qHTS assay (AID 1346978); note: nearly all actives have a fitted effect of over 15% in size
Outline: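 Wild-type HepG2 cells (2,000/well) were settled 5 h at 37 C, 5% CO2, then exposed to compounds in DMSO for 17 h. Caspase-3/7 activity was read by luminescence 30 min after adding Caspase-Glo 3/7 reagent at room temperature.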

[4] = Caspase-3/7 induction in CHO-K1 cells by small molecules, qHTS cell viability counter screen (AID 1346979); note: nearly all actives have a fitted effect of over 35% in size; note: potency is the fitted concentration of half-maximal effect
Outline: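 CHO-K1 wt, 1,500 cells/well; 5hr pre-incubation 37C/5% CO2; compound pin transfer (DMSO); 16hr exposure; CellTiter-Fluor added, 1hr, fluorescence read.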

[5] = Caspase-3/7 induction in CHO-K1 cells by small molecules, qHTS assay (AID 1346980); note: nearly all actives have a fitted effect of over 15% in size
Outline: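 Wild-type cells were seeded at 1,500 per well and settled 5 hr at 37 C, 5% CO2, then exposed to DMSO-dissolved compounds for 17 hr. Caspase-Glo 3/7 reagent was added, and luminescence was read after 30min at room temperature.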

[6] = Caspase-3/7 induction in HepG2 cells by small molecules, qHTS cell viability counter screen (AID 1346981); note: nearly all actives have a fitted effect of over 30% in size; note: potency is the fitted concentration of half-maximal effect
Outline: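 Cell viability is measured as a cytotoxicity counter screen alongside the Caspase-Glo 3/7 readout in identical wells. Wild-type HepG2 cells are treated with test compounds for 16 hr at 37 C before CellTiter-Fluor addition and a 1-hr incubation.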

[7] = target: Nuclear receptor subfamily 1 group I member 2 (Homo sapiens) (UniProt O75469); test: Human pregnane X receptor (PXR) small molecule agonists, qHTS assay (AID 1346982); note: nearly all actives have a fitted effect of over 35% in size; note: potency is the fitted concentration of half-maximal effect
Outline: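 Cells: HepG2 stably carrying PXR-Luc. Medium held 5% charcoal-stripped FBS. Compounds in DMSO added after 5 hr plating, incubated 24 hr, then luminescence quantified with ONE-Glo.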
% is set by controls: 0 for no effect and ±100 for the full control effect.

Chain of Nuclear receptor subfamily 1 group I member 2 (Homo sapiens) (O75469 whole entry, looked up): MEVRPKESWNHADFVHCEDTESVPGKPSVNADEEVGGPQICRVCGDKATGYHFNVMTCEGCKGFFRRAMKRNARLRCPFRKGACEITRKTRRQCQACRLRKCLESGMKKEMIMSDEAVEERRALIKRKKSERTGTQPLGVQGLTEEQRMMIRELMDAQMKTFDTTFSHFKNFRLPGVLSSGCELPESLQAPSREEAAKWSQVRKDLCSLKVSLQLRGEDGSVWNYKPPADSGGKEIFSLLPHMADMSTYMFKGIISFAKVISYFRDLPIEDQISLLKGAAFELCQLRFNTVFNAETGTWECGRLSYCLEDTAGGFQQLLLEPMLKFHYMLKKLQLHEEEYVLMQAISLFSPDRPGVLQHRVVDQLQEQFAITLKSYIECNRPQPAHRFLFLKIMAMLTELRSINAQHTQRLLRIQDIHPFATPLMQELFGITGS
Chain of Thyrotropin-releasing hormone receptor (Homo sapiens) (P34981 whole entry, looked up): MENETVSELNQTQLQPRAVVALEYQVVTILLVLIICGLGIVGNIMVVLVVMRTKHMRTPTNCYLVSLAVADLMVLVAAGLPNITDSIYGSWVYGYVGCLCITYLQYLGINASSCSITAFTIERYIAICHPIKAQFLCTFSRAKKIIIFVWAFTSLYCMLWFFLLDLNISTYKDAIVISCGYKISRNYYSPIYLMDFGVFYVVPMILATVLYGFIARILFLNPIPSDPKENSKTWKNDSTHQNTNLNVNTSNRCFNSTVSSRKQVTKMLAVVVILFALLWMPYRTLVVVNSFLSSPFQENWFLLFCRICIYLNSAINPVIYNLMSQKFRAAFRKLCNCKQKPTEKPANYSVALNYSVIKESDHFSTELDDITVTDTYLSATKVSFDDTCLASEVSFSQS

Brc1cc2ccccc2c2ccccc12
inactive: Potency [1] | Potency [2] | Potency [3] | Potency [4] | Potency [5] | Potency [6]

CCC1NC(=O)c2cc(S(N)(=O)=O)c(Cl)cc2N1 (stereo unspecified)
inactive: Potency [1] | Potency [2] | Potency [3] | Potency [4] | Potency [5] | Potency [6]

CC(C)=CC(=O)C=C(C)C
inactive: Potency [1] | Potency [2] | Potency [3] | Potency [4] | Potency [5] | Potency [6] | Potency [7]

Cc1cc(O)ccc1O
inactive: Potency [1] | Potency [2] | Potency [3] | Potency [5]
active: Potency [4] 31 µM

C=CC(C)(CCC=C(C)C)OC(=O)CC(C)C (stereo unspecified)
inactive: Potency [1] | Potency [2] | Potency [3] | Potency [4] | Potency [5] | Potency [6] | Potency [7]

Cc1ccc(CO)cc1
inactive: Potency [1] | Potency [2] | Potency [3] | Potency [4] | Potency [5] | Potency [6] | Potency [7]

CC(C)=CCC/C(C)=C/CC/C(C)=C/CCC(=O)OC/C=C(\C)CCC=C(C)C
inactive: Potency [1] | Potency [2] | Potency [3] | Potency [4] | Potency [5] | Potency [6] | Potency [7]

CCCCCCCCN
active: Potency [7] 27 µM
inactive: Potency [1] | Potency [2] | Potency [3] | Potency [4] | Potency [5] | Potency [6]

O=[N+]([O-])c1ccc(Nc2ccc(Nc3ccccc3)c(S(=O)(=O)O)c2)c([N+](=O)[O-])c1
active: Potency [2] 68.6 µM | Potency [4] 54.5 µM | Potency [6] 61.1 µM
inactive: Potency [1] | Potency [3] | Potency [5]

Oc1cc2c(cc1O)[C@H]1c3ccc(O)c(O)c3OC[C@@]1(O)C2
active: Potency [2] 27.6 µM | Potency [4] 27.6 µM | Potency [6] 55.1 µM
inactive: Potency [1] | Potency [3] | Potency [5] | Potency [7]

Cc1ccccc1S
inactive: Potency [1] | Potency [2] | Potency [3] | Potency [4] | Potency [5] | Potency [6]

CC(CO)CO
inactive: Potency [1] | Potency [2] | Potency [3] | Potency [4] | Potency [5] | Potency [6] | Potency [7]

CCCCCCCC/C=C\CCCCCCCCO
inactive: Potency [1] | Potency [2] | Potency [3] | Potency [4] | Potency [5] | Potency [6]
active: Potency [7] 30.6 µM

COC(=O)CS
inactive: Potency [1] | Potency [2] | Potency [3] | Potency [4] | Potency [5] | Potency [6] | Potency [7]

Cc1cc(=O)c2c(O)c3c(O)cc(=O)c4c3c3c(cc(O)c1c23)C(C)(C)C=4O
active: Potency [2] 0.73 µM | Potency [4] 2.59 µM
inactive: activation [1] 12.7% [at 11.8 µM] | caspase activation [3] -2.97% [at 19 µM] | caspase-3/7 activation [5] -1.78% [at 19 µM]

Cc1cccc(O)c1N
inactive: Potency [1] | Potency [2] | Potency [3] | Potency [5] | Potency [6] | Potency [7]
active: Potency [4] 61.8 µM

O=C1c2ccccc2C(=O)c2c(O)c(O)cc(O)c21
inactive: Potency [1] | Potency [3] | Potency [5] | Potency [7]
active: Potency [2] 54.5 µM | Potency [4] 48.6 µM | Potency [6] 54.5 µM

Cc1cc(C)cc(N)c1
inactive: Potency [1] | Potency [2] | Potency [3] | Potency [4] | Potency [5] | Potency [6]
active: Potency [7] 61.9 µM

CC(C)C=O
inactive: Potency [1] | Potency [2] | Potency [3] | Potency [4] | Potency [5] | Potency [6]

CO[C@]1(NC(=O)CSC(F)F)C(=O)N2C(C(=O)O)=C(CSc3nnnn3CCO)CO[C@H]21
inactive: Potency [1] | Potency [2] | Potency [3] | Potency [4] | Potency [5] | Potency [6]

CCCCC(CC)CN (stereo unspecified)
inactive: Potency [1] | Potency [2] | Potency [3] | Potency [4] | Potency [5] | Potency [6]

CCOC(=O)[C@H](CCc1ccccc1)N[C@@H](C)C(=O)N(CC(=O)O)C1Cc2ccccc2C1
inactive: Potency [1] | Potency [2] | Potency [3] | Potency [4] | Potency [5] | Potency [6]
active: Potency [7] 11.9 µM

CC=C(Cl)Cl
inactive: Potency [1] | Potency [2] | Potency [3] | Potency [4] | Potency [5] | Potency [6]

CC(O)c1ccccc1 (stereo unspecified)
inactive: Potency [1] | Potency [2] | Potency [3] | Potency [4] | Potency [5] | Potency [6] | Potency [7]

COc1ccc(OC(=O)N(CC(=O)O)Cc2ccc(OCCc3nc(-c4ccccc4)oc3C)cc2)cc1
inactive: Potency [1] | Potency [2] | Potency [3] | Potency [4] | Potency [5] | Potency [6] | Potency [7]

CCc1ccccc1
inactive: Potency [1] | Potency [2] | Potency [3] | Potency [4] | Potency [5] | Potency [6] | Potency [7]

OCCOCC#CCOCCO
inactive: Potency [1] | Potency [2] | Potency [3] | Potency [4] | Potency [5] | Potency [6] | Potency [7]

CC1CC(OC(=O)C(O)c2ccccc2)CC(C)(C)N1C (stereo unspecified)
inactive: Potency [1] | Potency [2] | Potency [3] | Potency [4] | Potency [5] | Potency [6]

O=C(O)C[C@H](NC(=O)OCc1ccccc1)C(=O)O
inactive: Potency [1] | Potency [2] | Potency [3] | Potency [4] | Potency [5] | Potency [6] | Potency [7]

c1ccc2c(c1)CCc1ccccc1N2
inactive: Potency [1] | Potency [2] | Potency [3] | Potency [4] | Potency [5] | Potency [6]
61.4 µM (active) and inactive: Potency [7]

CCC(C)(C)OC
inactive: Potency [1] | Potency [2] | Potency [3] | Potency [4] | Potency [5] | Potency [6] | Potency [7]

CC(C)(c1ccccc1)c1ccccc1
inactive: Potency [1] | Potency [2] | Potency [3] | Potency [4] | Potency [5] | Potency [6]

CC(=O)OCC[N+](C)(C)C
inactive: Potency [2] | Potency [3] | Potency [4] | Potency [5] | Potency [6] | Potency [7]
active: Potency [1] 3.01 µM

N#CCCN(CCO)CCO
inactive: Potency [1] | Potency [2] | Potency [3] | Potency [4] | Potency [5] | Potency [6] | Potency [7]

OC1(c2ccccc2)CCNCC1
inactive: Potency [1] | Potency [2] | Potency [3] | Potency [4] | Potency [5] | Potency [6] | Potency [7]

CCCCCC[C@@H](O)C/C=C\CCCCCCCC(=O)O
inactive: Potency [1] | Potency [2] | Potency [3] | Potency [4] | Potency [5] | Potency [6] | Potency [7]

Cc1ccc(C(C)(C)O)cc1
inactive: Potency [1] | Potency [2] | Potency [3] | Potency [4] | Potency [5] | Potency [6] | Potency [7]

CC(C)C(O)(c1ccc(OC(F)(F)F)cc1)c1cncnc1 (stereo unspecified)
inactive: Potency [1] | Potency [2] | Potency [3] | Potency [4] | Potency [5] | Potency [6]

CC/C=C1/OC(=O)c2ccccc21
inactive: Potency [1] | Potency [2] | Potency [3] | Potency [4] | Potency [5] | Potency [6] | Potency [7]

CC(=O)Oc1ccc([N+](=O)[O-])cc1CCl
inactive: Potency [1] | Potency [3] | Potency [5] | Potency [7]
active: Potency [2] 48.6 µM | Potency [4] 30.6 µM | Potency [6] 27.3 µM

N#CCc1ccc(Cl)cc1Cl
inactive: Potency [1] | Potency [2] | Potency [3] | Potency [4] | Potency [5] | Potency [6] | Potency [7]

CCCCCCC(C)(C)C(=O)O
inactive: Potency [1] | Potency [2] | Potency [3] | Potency [4] | Potency [5] | Potency [6]
active: Potency [7] 48.6 µM

C1C[C@@H]2[C@H]3CC[C@H](C3)[C@@H]2C1
inactive: Potency [1] | Potency [2] | Potency [3] | Potency [4] | Potency [5] | Potency [6] | Potency [7]

Nc1ccc(N=Nc2ccccc2)c(N)c1
active: Potency [2] 33.6 µM | Potency [4] 59.8 µM | Potency [6] 53.3 µM | Potency [7] 1.69 µM
inactive: Potency [1] | Potency [3] | Potency [5]

CCOC(=O)c1ccc(I)cc1
inactive: Potency [1] | Potency [2] | Potency [3] | Potency [4] | Potency [5] | Potency [6] | Potency [7]

O=c1[nH]ncc2ccccc12
inactive: Potency [1] | Potency [2] | Potency [3] | Potency [4] | Potency [5] | Potency [6] | Potency [7]

O=C(Nc1cccc2c(=O)cc(-c3nn[nH]n3)oc12)c1ccc(OCCCCc2ccccc2)cc1
inactive: Potency [1] | Potency [2] | Potency [3] | Potency [4] | Potency [5] | Potency [6] | Potency [7]

c1cc(N(CC2CO2)CC2CO2)ccc1Cc1ccc(N(CC2CO2)CC2CO2)cc1 (stereo unspecified)
inactive: Potency [1] | Potency [3] | Potency [5]
active: Potency [2] 54.5 µM | Potency [4] 54.5 µM | Potency [6] 61.1 µM | Potency [7] 27.3 µM

O=C(OC(=O)c1ccccc1)c1ccccc1
inactive: Potency [1] | Potency [2] | Potency [3] | Potency [4] | Potency [5] | Potency [6] | Potency [7]

CNC(=O)c1cnn(-c2nc(N)c3ncn([C@@H]4O[C@H](CO)[C@@H](O)[C@H]4O)c3n2)c1
inactive: Potency [1] | Potency [2] | Potency [3] | Potency [4] | Potency [5] | Potency [6] | Potency [7]

Clc1cc(Cl)nc(Cl)n1
inactive: Potency [1] | Potency [2] | Potency [3] | Potency [4] | Potency [5] | Potency [6] | Potency [7]

Brc1cc(Br)c(Oc2cc(Br)c(Br)cc2Br)cc1Br
active: Potency [7] 29.9 µM
inactive: Potency [1] | Potency [2] | Potency [3] | Potency [4] | Potency [5] | Potency [6]

C=C(C)C(=O)OCCCCCCCCCCCCC
inactive: Potency [1] | Potency [2] | Potency [3] | Potency [4] | Potency [5] | Potency [6] | Potency [7]

CS(=O)(=O)c1ccc(-c2cn3ccccc3n2)cc1
active: Potency [7] 2.66 µM
inactive: Potency [1] | Potency [2] | Potency [3] | Potency [4] | Potency [5] | Potency [6]

CCCCCCCCCI
inactive: Potency [1] | Potency [2] | Potency [3] | Potency [4] | Potency [5] | Potency [6] | Potency [7]

Cc1ccccc1N=C(N)Nc1ccccc1C
inactive: Potency [1] | Potency [2] | Potency [3] | Potency [4] | Potency [5] | Potency [6] | Potency [7]

Cc1ccc(OC(=O)c2ccccc2O)cc1
inactive: Potency [1] | Potency [2] | Potency [3] | Potency [4] | Potency [5] | Potency [6] | Potency [7]

O=C1Cc2cc(Cl)ccc2N1
inactive: Potency [1] | Potency [2] | Potency [3] | Potency [4] | Potency [5] | Potency [6] | Potency [7]
